Source: PubChem BioAssay (EPA / NIEHS)
Results filed as inconclusive are left out. The source made the active and inactive calls. The calls were made as follows, unless noted: active = hit-call score of the fitted dose curve at least 0.9, where 1 is the maximum; inactive = score below 0.9.

Experiments:
[1] = molecular target: Nuclear respiratory factor 1 (Homo sapiens) (UniProt Q16656); assay: ATG_NRF1_CIS: Attagene CIS-FACTORIAL HepG2 Assay for human Nuclear Respiratory Factor 1 (NRF1) Orphan Gene (AID 2282987); details: HepG2 NRF1 cis-element reporter, Attagene multiplex; actives raise or lower the signal
Nuclear respiratory factor 1 (Homo sapiens), sequence (Q16656 whole entry, looked up): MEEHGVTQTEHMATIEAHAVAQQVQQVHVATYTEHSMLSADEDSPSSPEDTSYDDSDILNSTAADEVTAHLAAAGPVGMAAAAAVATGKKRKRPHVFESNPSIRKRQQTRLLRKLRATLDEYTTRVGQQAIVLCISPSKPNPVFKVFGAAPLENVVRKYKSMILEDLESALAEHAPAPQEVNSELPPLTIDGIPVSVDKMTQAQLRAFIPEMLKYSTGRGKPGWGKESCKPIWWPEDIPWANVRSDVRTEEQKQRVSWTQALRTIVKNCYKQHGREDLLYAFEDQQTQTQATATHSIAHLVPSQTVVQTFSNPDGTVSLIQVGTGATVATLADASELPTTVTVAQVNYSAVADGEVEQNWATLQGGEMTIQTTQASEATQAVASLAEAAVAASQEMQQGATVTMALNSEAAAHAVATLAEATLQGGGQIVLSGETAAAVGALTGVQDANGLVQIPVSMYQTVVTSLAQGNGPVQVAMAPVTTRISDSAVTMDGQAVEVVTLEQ
Summary of the method: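 HepG2 cells transiently transfected with multiple cis-regulated reporter units, exposed 24 h. Reporter mRNAs measured by RT-PCR, fluorescent labelling, HpaI digestion and capillary electrophoresis; bidirectional fitting against DMSO.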

[2] = ATG_NFI_CIS: Attagene CIS-FACTORIAL HepG2 Assay for human Nuclear Factor I (NFI) (AID 2282989); details: HepG2 cis-regulatory reporter, NFI response element transcription; actives raise or lower the signal
Summary of the method: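 Read-out: reporter mRNA via RT-PCR plus capillary electrophoresis with fluorescence detection. Transiently transfected HepG2 (endogenous TF activity on cis promoters), 24 h compound exposure; gain or loss of signal fitted against DMSO.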

[3] = molecular target: Myc proto-oncogene protein (Homo sapiens) (UniProt P01106); assay: ATG_Myc_CIS: Attagene CIS-FACTORIAL HepG2 Assay for human Myelocytomatosis (Myc) Proto-Oncogene Transcription Factor (AID 2282990); details: HepG2, Attagene cis-reporter transcription factor activity; actives raise or lower the signal
Myc proto-oncogene protein (Homo sapiens), sequence (P01106 whole entry, looked up): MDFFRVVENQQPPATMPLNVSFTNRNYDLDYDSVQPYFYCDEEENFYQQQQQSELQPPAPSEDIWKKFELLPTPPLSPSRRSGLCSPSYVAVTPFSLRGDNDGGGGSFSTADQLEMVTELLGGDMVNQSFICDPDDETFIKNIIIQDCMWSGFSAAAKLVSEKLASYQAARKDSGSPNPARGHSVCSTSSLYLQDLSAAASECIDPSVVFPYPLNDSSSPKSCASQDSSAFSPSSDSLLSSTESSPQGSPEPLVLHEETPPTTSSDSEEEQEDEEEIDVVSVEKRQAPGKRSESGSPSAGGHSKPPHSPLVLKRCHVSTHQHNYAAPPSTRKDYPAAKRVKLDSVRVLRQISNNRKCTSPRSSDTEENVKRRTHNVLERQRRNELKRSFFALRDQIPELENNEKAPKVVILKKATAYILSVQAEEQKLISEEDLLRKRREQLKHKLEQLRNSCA
Summary of the method: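 Cells of the HepG2 human liver line bear multiple cis-driven reporter transcription units. Reporter mRNA after 24 h exposure is reverse-transcribed, amplified, labelled and resolved by capillary electrophoresis, with gain- or loss-of-signal fitting relative to DMSO.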

[4] = ATG_NF_kB_CIS: Attagene CIS-FACTORIAL HepG2 Assay for human Nuclear Factor Kappa B (NF-kB) (AID 2282991); details: HepG2 Attagene cis-factorial NF-kB reporter mRNA; actives raise or lower the signal
Summary of the method: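 HepG2 cells transfected with cis-promoter-driven reporter units, so endogenous transcription factor activity is measured. Reporter mRNA quantified 24 h after dosing by RT-PCR and capillary electrophoresis, with bidirectional fitting against DMSO.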

[5] = ATG_NRF2_ARE_CIS: Attagene CIS-FACTORIAL HepG2 Assay for human Nuclear Factor Erythroid 2 Related Factor 2 (NFR2) response to Antioxidant Response Elements (ARE) (AID 2282992); details: HepG2 Attagene ARE/NRF2 reporter, transcription factor activity; actives raise or lower the signal;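 as to AC50: reporter mRNA level measured by RT-PCR and capillary electrophoresis fluorescence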
Summary of the method: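 Readout: reporter mRNA quantified by RT-PCR plus FAM-labelled primer extension, HpaI digestion and capillary electrophoresis, 24 h after dosing transfected HepG2 cells. Gain or loss of signal is fitted bidirectionally against DMSO baseline.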

[6] = BSK_3C_TissueFactor: BioMAP Diversity Plus: 3C Assay for Tissue Factor Biomarker Activity (AID 2282997); details: BioMAP 3C HUVEC, tissue factor biomarker readout; actives raise or lower the signal
Summary of the method: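 In this endothelial system, HUVEC are treated for 24 h and Tissue Factor is assessed by ELISA, normalised to DMSO.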

[7] = BSK_3C_uPAR: BioMAP Diversity Plus: 3C Assay for Urokinase-type plasminogen activator receptor (uPAR) Biomarker Activity (AID 2282998); details: BioMAP 3C HUVEC, uPAR biomarker ELISA; actives raise or lower the signal
Summary of the method: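 HUVEC primary cells; 24 h post-dose; uPAR by ELISA; gain or loss of signal fitted bidirectionally vs DMSO baseline.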

[8] = BSK_4H_Eotaxin3: BioMAP Diversity Plus: 4H Assay for Eotaxin 3 Biomarker Activity (AID 2283000); details: primary human endothelial cells (HUVEC); actives raise or lower the signal
Summary of the method: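 ELISA quantitation of CCL26 (Eotaxin-3) protein from chemically dosed human vascular endothelial cells at 24 h; increases and decreases both scored relative to DMSO-treated baseline.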

[9] = molecular target: human Peroxisome Proliferator-activated Receptor alpha (PPARa), PPARA (gene 5465) (UniProt Q07869); assay: ATG_PPARa_TRANS: Attagene TRANS-FACTORIAL HepG2 Assay for human Peroxisome Proliferator-activated Receptor alpha (PPARa) (AID 2283001; active = hit-call score of the fitted dose curve at least 0.9, where 1 is the maximum)
human Peroxisome Proliferator-activated Receptor alpha (PPARa), PPARA (gene 5465), sequence (Q07869 whole entry, looked up, the tested form may be a part): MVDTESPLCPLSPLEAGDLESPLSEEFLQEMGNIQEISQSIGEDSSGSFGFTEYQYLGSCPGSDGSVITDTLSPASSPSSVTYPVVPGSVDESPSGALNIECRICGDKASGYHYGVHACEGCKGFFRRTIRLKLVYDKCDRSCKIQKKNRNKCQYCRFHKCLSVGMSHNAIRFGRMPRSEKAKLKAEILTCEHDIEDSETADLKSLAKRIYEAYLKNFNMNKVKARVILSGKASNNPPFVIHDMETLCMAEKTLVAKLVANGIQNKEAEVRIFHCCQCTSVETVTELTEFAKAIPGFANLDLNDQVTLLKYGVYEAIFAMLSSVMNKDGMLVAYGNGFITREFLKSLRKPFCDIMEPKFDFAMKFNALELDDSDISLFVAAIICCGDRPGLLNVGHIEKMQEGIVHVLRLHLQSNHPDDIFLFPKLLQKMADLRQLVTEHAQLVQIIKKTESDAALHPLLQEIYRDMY
Summary of the method: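 Transfected HepG2 cells treated with test chemical for 24 h. RNA isolated, reverse-transcribed with oligo(dT), PCR-amplified, FAM-labelled and HpaI-digested. Fragments sized by capillary electrophoresis; gain-of-signal fit relative to DMSO.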

[10] = read-out: Intercellular Adhesion Molecule 1 (ICAM1), ICAM1 (gene 3383); assay: BSK_3C_ICAM1: BioMAP Diversity Plus: 3C Assay for Intercellular Adhesion Molecule 1 (ICAM1) Biomarker Activity (AID 2283003); details: primary human endothelial cells (HUVEC); actives raise or lower the signal
Summary of the method: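 ELISA read-out of ICAM-1; HUVEC (primary human), 3C system, 24 h post-dosing; bidirectional fit vs DMSO baseline.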

[11] = BSK_3C_Proliferation: Cell Proliferation Assessment in the BioMAP Diversity Plus: 3C Assay (AID 2283006); details: primary human endothelial cells (HUVEC);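 as to AC50: potency may reflect either rise or fall in cell number versus DMSO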
Summary of the method: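 HUVEC, sub-confluent; 48 h chemical exposure; 10% TCA fix, 0.1% SRB stain, A560 total protein. Gain or loss of signal fitted both directions vs DMSO control.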

[12] = molecular target: human RAR-related Orphan Receptor beta (RORb), RORB (gene 6096) (UniProt Q92753); assay: ATG_RORb_TRANS: Attagene TRANS-FACTORIAL HepG2 Assay for human RAR-related Orphan Receptor beta (RORb) (AID 2283010; active = hit-call score of the fitted dose curve at least 0.9, where 1 is the maximum)
human RAR-related Orphan Receptor beta (RORb), RORB (gene 6096), sequence (Q92753 whole entry, looked up, the tested form may be a part): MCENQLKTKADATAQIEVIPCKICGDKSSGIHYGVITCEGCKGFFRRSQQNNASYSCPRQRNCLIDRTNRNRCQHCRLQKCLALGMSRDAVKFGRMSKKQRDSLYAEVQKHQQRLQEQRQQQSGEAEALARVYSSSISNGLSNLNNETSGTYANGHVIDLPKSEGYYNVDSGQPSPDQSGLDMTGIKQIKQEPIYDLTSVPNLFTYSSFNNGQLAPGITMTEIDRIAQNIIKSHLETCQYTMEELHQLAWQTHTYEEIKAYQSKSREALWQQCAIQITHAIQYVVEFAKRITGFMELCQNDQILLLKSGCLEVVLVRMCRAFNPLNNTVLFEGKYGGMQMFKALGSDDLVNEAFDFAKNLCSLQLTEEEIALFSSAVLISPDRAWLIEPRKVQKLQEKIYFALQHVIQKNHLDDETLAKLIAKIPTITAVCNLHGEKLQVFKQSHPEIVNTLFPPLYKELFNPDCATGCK
Summary of the method: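 HepG2, transient MRTU transfection (GAL4-UAS reporters, exogenous NR-Gal4 chimeras); 24 h compound exposure; total RNA → RT-PCR → 6-FAM primer extension → HpaI digest → CE fluorescence. Positive direction vs DMSO baseline.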

[13] = molecular target: Cellular tumor antigen p53 (Homo sapiens) (UniProt P04637); assay: ATG_p53_CIS: Attagene CIS-FACTORIAL HepG2 Assay for human p53 Transcription Factor (AID 2282994); details: HepG2 p53 cis-element reporter, Attagene mRNA; actives raise or lower the signal
Cellular tumor antigen p53 (Homo sapiens), sequence (P04637 whole entry, looked up): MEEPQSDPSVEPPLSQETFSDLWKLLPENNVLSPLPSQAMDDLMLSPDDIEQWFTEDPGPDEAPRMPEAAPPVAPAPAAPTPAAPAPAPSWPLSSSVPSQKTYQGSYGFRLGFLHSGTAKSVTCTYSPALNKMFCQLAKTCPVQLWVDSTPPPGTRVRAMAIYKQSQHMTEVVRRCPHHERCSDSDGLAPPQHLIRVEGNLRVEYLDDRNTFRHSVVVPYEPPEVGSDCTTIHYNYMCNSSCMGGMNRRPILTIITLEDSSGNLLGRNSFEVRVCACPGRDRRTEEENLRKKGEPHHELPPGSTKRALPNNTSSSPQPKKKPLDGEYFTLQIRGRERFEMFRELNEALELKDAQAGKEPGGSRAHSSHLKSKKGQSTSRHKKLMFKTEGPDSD
Summary of the method: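 Read-out: reporter mRNA by RT-PCR plus capillary electrophoresis with fluorescence detection. Human HepG2 liver cells carried transfected multi-reporter cis-element constructs, dosed 24 h. Gain or loss of signal fitted bidirectionally against DMSO control.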

[14] = BSK_3C_VCAM1: BioMAP Diversity Plus: 3C Assay for Vascular cell adhesion molecule 1 (VCAM1) Biomarker Activity (AID 2282999); details: BioMAP 3C HUVEC, VCAM1 ELISA, cytokine-stimulated; actives raise or lower the signal
Summary of the method: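 Activity fitted in both directions relative to DMSO, with ELISA measurement of the surface marker on primary HUVEC (3C) at 24 h post-treatment; parallel SRB staining (0.1% SRB, TCA-fixed, 560 nm) flagged overt cytotoxicity.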

[15] = molecular target: human Peroxisome Proliferator-activated Receptor delta (PPARd), PPARD (gene 5467) (UniProt Q03181); assay: ATG_PPARd_TRANS: Attagene TRANS-FACTORIAL HepG2 Assay for human Peroxisome Proliferator-activated Receptor delta (PPARd) (AID 2283002; active = hit-call score of the fitted dose curve at least 0.9, where 1 is the maximum)
human Peroxisome Proliferator-activated Receptor delta (PPARd), PPARD (gene 5467), sequence (Q03181 whole entry, looked up): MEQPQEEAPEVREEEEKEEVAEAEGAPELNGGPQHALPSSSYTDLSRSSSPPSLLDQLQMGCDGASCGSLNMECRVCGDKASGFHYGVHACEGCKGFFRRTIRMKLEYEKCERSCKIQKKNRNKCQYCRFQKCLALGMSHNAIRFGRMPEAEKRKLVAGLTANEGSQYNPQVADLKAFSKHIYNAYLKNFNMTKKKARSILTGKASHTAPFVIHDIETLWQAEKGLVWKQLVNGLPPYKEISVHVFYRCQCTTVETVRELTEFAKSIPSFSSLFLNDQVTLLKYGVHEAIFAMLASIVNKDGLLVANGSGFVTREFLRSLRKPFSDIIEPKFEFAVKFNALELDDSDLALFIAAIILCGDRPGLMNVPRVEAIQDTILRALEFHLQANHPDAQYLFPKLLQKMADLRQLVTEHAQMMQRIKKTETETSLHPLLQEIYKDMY
Summary of the method: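 Cell-based TRANS reporter: HepG2, transient MRTU transfection, 24 h exposure. Readout = reporter mRNA (RT-PCR/CE, 6-FAM). Gain-of-signal fit vs DMSO control.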

[16] = molecular target: Peroxisome proliferator-activated receptor gamma (Homo sapiens) (UniProt P37231); assay: ATG_PPARg_TRANS: Attagene TRANS-FACTORIAL HepG2 Assay for human Peroxisome Proliferator-activated Receptor-gamma (PPARg) (AID 2283007; active = hit-call score of the fitted dose curve at least 0.9, where 1 is the maximum)
Peroxisome proliferator-activated receptor gamma (Homo sapiens), sequence (P37231 whole entry, looked up, the tested form may be a part): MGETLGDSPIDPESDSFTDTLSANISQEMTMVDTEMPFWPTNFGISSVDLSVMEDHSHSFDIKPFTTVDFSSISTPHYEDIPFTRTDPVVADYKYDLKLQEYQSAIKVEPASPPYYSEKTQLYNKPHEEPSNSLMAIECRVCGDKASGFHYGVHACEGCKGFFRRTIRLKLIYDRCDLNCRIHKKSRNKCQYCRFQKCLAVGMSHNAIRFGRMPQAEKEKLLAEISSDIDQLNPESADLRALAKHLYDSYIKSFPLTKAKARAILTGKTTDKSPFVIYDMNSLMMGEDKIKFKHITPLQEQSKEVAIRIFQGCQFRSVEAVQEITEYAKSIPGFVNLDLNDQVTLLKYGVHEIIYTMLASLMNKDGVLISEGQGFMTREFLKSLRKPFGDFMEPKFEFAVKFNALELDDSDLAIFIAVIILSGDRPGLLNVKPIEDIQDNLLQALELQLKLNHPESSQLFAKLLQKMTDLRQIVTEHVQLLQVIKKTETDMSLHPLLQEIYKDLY
Summary of the method: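 HepG2 cells are transiently transfected with GAL4-UAS reporter units driven by chimeric NR-Gal4 fusions and dosed for 24 h. Reporter mRNA is quantified by RT-PCR, 6-FAM labelling, HpaI digestion and capillary electrophoresis. Induction is scored against DMSO.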

[17] = molecular target: Nuclear receptor subfamily 1 group I member 2 (Homo sapiens) (UniProt O75469); assay: ATG_PXR_TRANS: Attagene TRANS-FACTORIAL HepG2 Assay for human Pregnane X Receptor (PXR) (AID 2283008; active = hit-call score of the fitted dose curve at least 0.9, where 1 is the maximum)
Nuclear receptor subfamily 1 group I member 2 (Homo sapiens), sequence (O75469 whole entry, looked up, the tested form may be a part): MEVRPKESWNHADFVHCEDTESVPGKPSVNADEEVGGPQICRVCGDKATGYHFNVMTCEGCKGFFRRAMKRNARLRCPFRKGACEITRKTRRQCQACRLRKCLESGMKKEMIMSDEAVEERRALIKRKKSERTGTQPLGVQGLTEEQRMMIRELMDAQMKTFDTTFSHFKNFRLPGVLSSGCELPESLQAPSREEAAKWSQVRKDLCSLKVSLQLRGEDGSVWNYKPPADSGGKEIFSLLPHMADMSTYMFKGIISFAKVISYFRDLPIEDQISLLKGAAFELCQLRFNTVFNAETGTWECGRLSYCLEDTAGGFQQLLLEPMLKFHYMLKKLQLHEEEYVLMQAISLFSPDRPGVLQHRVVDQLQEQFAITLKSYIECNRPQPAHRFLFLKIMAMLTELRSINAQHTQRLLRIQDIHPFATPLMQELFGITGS
Summary of the method: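 Trans-factorial format: exogenous NR-Gal4 fusion activity, not endogenous factor, in transfected human HepG2 liver cells. After 24 h dosing, RNA isolated, reverse-transcribed, amplified and resolved by capillary electrophoresis; induction scored versus DMSO.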

[18] = molecular target: human Retinoic Acid Receptor beta (RARb), RARB (gene 5915) (UniProt P10826); assay: ATG_RARb_TRANS: Attagene TRANS-FACTORIAL HepG2 Assay for human Retinoic Acid Receptor beta (AID 2283004; active = hit-call score of the fitted dose curve at least 0.9, where 1 is the maximum)
human Retinoic Acid Receptor beta (RARb), RARB (gene 5915), sequence (P10826 whole entry, looked up, the tested form may be a part): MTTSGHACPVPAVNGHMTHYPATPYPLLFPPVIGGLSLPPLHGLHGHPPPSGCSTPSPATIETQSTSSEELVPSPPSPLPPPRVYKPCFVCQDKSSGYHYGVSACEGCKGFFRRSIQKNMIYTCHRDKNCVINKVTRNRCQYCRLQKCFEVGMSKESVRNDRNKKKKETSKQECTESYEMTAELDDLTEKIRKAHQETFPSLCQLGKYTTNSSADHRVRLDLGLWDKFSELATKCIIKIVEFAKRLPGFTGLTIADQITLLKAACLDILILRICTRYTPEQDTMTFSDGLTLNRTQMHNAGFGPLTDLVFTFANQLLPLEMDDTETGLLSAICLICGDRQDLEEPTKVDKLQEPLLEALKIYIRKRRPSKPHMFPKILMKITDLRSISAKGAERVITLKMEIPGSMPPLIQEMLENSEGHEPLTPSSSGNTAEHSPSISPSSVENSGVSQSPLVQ
Summary of the method: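 Fluorescent capillary-electrophoresis detection of GAL4-UAS reporter mRNA defines the endpoint, with induction over DMSO-treated wells scored as activity. Transiently transfected human hepatoma HepG2 cells expressing exogenous NR–Gal4 proteins are exposed to test chemicals for 24 h.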

[19] = molecular target: Retinoic acid receptor alpha (Homo sapiens) (UniProt P10276); assay: ATG_RARa_TRANS: Attagene TRANS-FACTORIAL HepG2 Assay for human Retinoic Acid Receptor alpha (RARa) (AID 2283005; active = hit-call score of the fitted dose curve at least 0.9, where 1 is the maximum)
Retinoic acid receptor alpha (Homo sapiens), sequence (P10276 whole entry, looked up, the tested form may be a part): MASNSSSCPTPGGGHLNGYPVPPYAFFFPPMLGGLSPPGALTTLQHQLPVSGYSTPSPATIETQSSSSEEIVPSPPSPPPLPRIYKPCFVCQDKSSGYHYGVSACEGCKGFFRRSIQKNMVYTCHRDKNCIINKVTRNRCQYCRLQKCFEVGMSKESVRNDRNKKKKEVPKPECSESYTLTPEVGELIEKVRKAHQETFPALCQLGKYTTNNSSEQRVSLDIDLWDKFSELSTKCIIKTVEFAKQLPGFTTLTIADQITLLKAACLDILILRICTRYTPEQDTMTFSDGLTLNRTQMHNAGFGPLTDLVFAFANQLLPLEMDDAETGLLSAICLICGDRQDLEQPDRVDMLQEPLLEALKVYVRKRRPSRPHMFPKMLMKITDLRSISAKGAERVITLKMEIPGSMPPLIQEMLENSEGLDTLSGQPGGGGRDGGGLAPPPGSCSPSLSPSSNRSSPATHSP
Summary of the method: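 Reporter transcripts, measured by RT-PCR with fluorescent labeling and capillary electrophoresis after 24 h dosing, reflect activity of an exogenous human RARa–GAL4 fusion in transiently transfected HepG2. Fitted for increase relative to DMSO.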

[20] = ATG_Oct_MLP_CIS: Attagene CIS-FACTORIAL HepG2 Assay for human Octamer-Binding Transcription Factor (Oct) (AID 2282993); details: HepG2 Attagene cis-factorial Oct reporter, mRNA; actives raise or lower the signal
Summary of the method: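 Read-out: reporter mRNA via RT-PCR plus capillary electrophoresis of 6-FAM-labelled fragments. Transiently transfected HepG2, 24 h exposure, endogenous TF activity on cis elements. Gain or loss of signal fitted relative to DMSO.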

Measured: AC50

Cc1ccc(N)cc1
not listed: [13] | [14] | [15] | [16] | [17] | [18] | [19] | [20]
inactive: all other assays above

CC(C)(O)c1cnn2c(-c3ccc(F)c(-c4c(F)cccc4C#N)c3)cnc2n1
active: [1] 8.4 µM | [5] 19.8 µM | [13] 8.54 µM | [6] 28.2 µM | [7] 31.3 µM | [14] 35.3 µM | [8] 33.6 µM | [11] 33.8 µM | [17] 0.0774 µM
inactive: [2] | [3] | [4] | [9] | [15] | [10] | [16]

CCC12COCN1COC2
not listed: [16] | [18] | [19] | [20]
inactive: all other assays above

[As]#[In]
not listed: [9] | [11] | [13] | [15] | [16] | [17] | [20]
inactive: all other assays above

CCCCCCCCn1sccc1=O
inactive: [5] | [9]
active: [1] 16.5 µM | [2] 17.2 µM | [3] 17.5 µM | [4] 21.1 µM | [6] 11.7 µM | [7] 15.3 µM | [14] 9.3 µM | [8] 9.13 µM | [10] 11.7 µM | [16] 9.45 µM | [17] 10.7 µM

CN(C)[C@@H]1C(=O)C(C(N)=O)=C(O)[C@@]2(O)C(=O)C3=C(O)c4c(O)cccc4[C@@](C)(O)[C@H]3C[C@@H]12
not listed: [7] | [11] | [12] | [13] | [14] | [18] | [19]
inactive: all other assays above

CCCCC(CC)COC(=O)c1ccc(C(=O)OCC(CC)CCCC)c(C(=O)OCC(CC)CCCC)c1 (stereo not given)
not listed: [9] | [11] | [13] | [14] | [15] | [16] | [19]
inactive: all other assays above

CCCCCOC(=O)c1ccccc1C(=O)OCCCCC
active: [5] 56.4 µM | [14] 20 µM | [8] 20 µM | [11] 19.1 µM | [16] 49.7 µM | [17] 27.9 µM
inactive: [1] | [2] | [3] | [4] | [13] | [6] | [9] | [10]
